Source: PubChem BioAssay AID686970 (National Center for Advancing Translational Sciences (NCATS), 2013)
The whole screen tested about 360,000 compounds, of which about 6,000 (1.7%) were called active. Entries that show only a call come without a potency. About 8% were inconclusive and are not listed. The call rests on the fitted dose curve; in most records, active means well fitted cell-killing curve with a large enough effect; inconclusive means small, poorly fitted or top-dose-only effect, or effect the other way; inactive means flat fitted curve, though single readings scatter. For the sample, actives were picked, then their nearest neighbours and some compounds at random.

Assay: qHTS for induction of synthetic lethality in tumor cells producing 2HG: qHTS for the HT-1080-NT fibrosarcoma cell line;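 further: NT is the 2HG producing partner of a matched IDH1 knockdown line; nearly all actives have a fitted effect of over 55% in size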
Settings: HT-1080-NT fibrosarcoma viability, CellTiter-Glo ATP luminescence, 48 h; series mostly up to 46.1 µM
How it was run: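 Viability by CellTiter-Glo luminescence after 48 h compound exposure at 37C of HT-1080-NT cells (750/well, RPMI, 5% FBS). % activity scaled between DMSO wells and medium-only wells, then curve-fitted and categorized by curve class.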
Potency means the concentration at half of the fitted maximal effect.

Row | Compound | Potency
1 | Cc1ccc(-c2nn(-c3ccccc3)cc2C(=O)NCCCN2CCCC2=O)cc1 | inactive
2 | Cc1nc2ccccc2nc1CC(O)(c1ccccc1)c1ccccc1 | inactive
3 | Cc1ccc(Nc2nc(-c3ccc(O)cc3O)cs2)nc1 | 1.64 µM (active)
4 | O=C1CC[C@@H](C(=O)N2CSC[C@@H]2C(=O)Nc2ccc(C(F)(F)F)cc2)N1 | inactive
5 | CCCCCCCN=C(C)c1ccccc1O | inactive
6 | CC1(Oc2ccccc2-c2ccno2)CCN(Cc2ccc(-c3ccccc3)o2)C1 (stereo unspecified) | inactive
7 | COC(=O)c1cc(NC(=O)Cc2ccccc2[N+](=O)[O-])ccc1Cl | inactive
8 | COc1ccccc1NC(=O)C1=C(C)NC(=O)NC1c1ccc(C)s1 (stereo unspecified) | inactive
9 | COC(=O)c1ccc2nc(C3CCCCC3)c(Cc3cccc(F)c3)n2c1 | inactive
10 | COc1ccc(NC(=O)c2c(C)oc3c2CCCC3)cc1 | inactive
11 | O=C(Nc1cc(C(F)(F)F)ccc1Cl)C(=O)N1CCCCC1 | inactive
12 | NC(Cc1ccc(F)cc1)c1csc(Nc2nncc3ccccc23)n1 (stereo unspecified) | 23.1 µM (active)
13 | COc1cccc(OCC(=O)NCCS(=O)(=O)N2CCN(c3ccccc3)CC2)c1 | inactive
14 | Cc1cc([N+](=O)[O-])ccc1NS(=O)(=O)c1ccccc1 | inactive
15 | C#CCOCCOCCOCCNc1nc(N2CCN(C(=O)[C@H](C(C)C)n3cc(CCO)nn3)CC2)nc(N2CCN(C(=O)[C@H]([C@@H](C)CC)n3cc(CCCN=C(N)N)nn3)CC2)n1 | inactive
16 | O=S(=O)([N-]c1nc2ccccc2nc1-[n+]1ccc(Cc2ccccc2)cc1)c1ccc(Br)s1 | 14.6 µM (active)
17 | Cc1ccc(C=O)c([B-](F)(F)F)c1 | inactive
18 | CN(C)c1nc(=Nc2cccc(Cl)c2)ss1 | inactive
19 | Cc1ccc(C(=O)Nc2nc3ccc(Cl)cc3s2)o1 | inactive
20 | Cc1cc(NC(=O)CCN2CCN(Cc3ccccc3)CC2)ccc1Br | 20.6 µM (active)
21 | COC(=O)c1ccc2nc(-c3ccccc3)c(Cc3ccc(OC)cc3C)n2c1 | inactive
22 | FC(F)(F)c1ccccc1Cc1c(-c2ccccc2)nc2c3ccccc3ccn12 | inactive
23 | COc1ccc(-c2sc3ccc(OC)cc3c2C#Cc2ccccn2)cc1 | inactive
24 | O=C(Nc1cccc(-c2cscn2)c1)C1CCN(Cc2ccsc2)CC1 | inactive
25 | CC(C)Cc1ccc(-c2cc3nc(NCc4cccc(Cl)c4)ccn3n2)cc1 | 23.1 µM (active)
26 | CCCN1CCn2c3c(c4cc(Br)ccc42)CCCC31 (stereo unspecified) | inactive
